Laboratory results published in the supplement of paper PMC6555819.

Assays:
Assay in all cases: PBM binding z-score (relative to random genomic background probes); higher = stronger binding; sequences stand for … in GC…GCGATTGACAGCGTAGAATGAAGG
[1] = test system: FXR:RXRa (NR concentration 270 nM, RXRa partner concentration 90 nM)
Method in brief: (§1)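 Scanned fluorescence from custom Agilent 4×180K protein-binding microarrays was regression-normalized. Binding z-scores use random background probes as reference. Ligand-free nuclear receptor dimers were incubated on the arrays for 1 h and detected with antibodies against each partner (one per run).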

[2] = test system: LXRa homodimer (NR concentration 270 nM)
Method in brief: as §1

[3] = test system: LXRb homodimer (NR concentration 270 nM)
Method in brief: as §1

[4] = test system: PPARa:RXRa (NR concentration 270 nM, RXRa partner concentration 90 nM)
Method in brief: as §1

[5] = test system: PPARg:RXRa (NR concentration 180 nM, RXRa partner concentration 90 nM)
Method in brief: as §1

[6] = test system: PPARg:RXRa 270nM:90nM, anti-RXR (NR concentration 270 nM, RXRa partner concentration 90 nM)
Method in brief: as §1

[7] = test system: PPARg:RXRa 30nM:10nM, anti-RXR (NR concentration 30 nM, RXRa partner concentration 10 nM)
Method in brief: as §1

[8] = test system: PPARg:RXRa 90nM:30nM, anti-RXR (NR concentration 90 nM, RXRa partner concentration 30 nM)
Method in brief: as §1

[9] = test system: PPARg:RXRa DBDmut IVT, anti-RXR (DBD mutation: RXRa K156A/R161A, NR concentration 270 nM, RXRa partner concentration 90 nM)
Method in brief: as §1

[10] = test system: PPARg:RXRa IVT, anti-PPARg (NR concentration 270 nM, RXRa partner concentration 90 nM)
Method in brief: as §1

[11] = test system: PPARg DBDmut:RXRa IVT, anti-PPARg (DBD mutation: PPARg1 K132A/R137A, NR concentration 270 nM, RXRa partner concentration 90 nM)
Method in brief: as §1

[12] = test system: PPARg DBDmut IVT, anti-PPARg (DBD mutation: PPARg1 K132A/R137A, NR concentration 270 nM)
Method in brief: as §1

[13] = test system: PPARg homodimer (NR concentration 180 nM)
Method in brief: as §1

[14] = test system: PXR:RXRa (NR concentration 270 nM, RXRa partner concentration 90 nM)
Method in brief: as §1

[15] = test system: PXR homodimer (NR concentration 270 nM)
Method in brief: as §1

[16] = test system: RARa:RXR (NR concentration 270 nM, RXRa partner concentration 90 nM)
Method in brief: as §1

[17] = test system: RARa homodimer (NR concentration 270 nM)
Method in brief: as §1

[18] = test system: RARb:RXRa (NR concentration 270 nM, RXRa partner concentration 90 nM)
Method in brief: as §1

[19] = test system: RARb homodimer (NR concentration 270 nM)
Method in brief: as §1

| Sequence | PBM binding z-score [1] | PBM binding z-score [2] | PBM binding z-score [3] | PBM binding z-score [4] | PBM binding z-score [5] | PBM binding z-score [6] | PBM binding z-score [7] | PBM binding z-score [8] | PBM binding z-score [9] | PBM binding z-score [10] | PBM binding z-score [11] | PBM binding z-score [12] | PBM binding z-score [13] | PBM binding z-score [14] | PBM binding z-score [15] | PBM binding z-score [16] | PBM binding z-score [17] | PBM binding z-score [18] | PBM binding z-score [19] |
| --- | --- | --- | --- | --- | --- | --- | --- | --- | --- | --- | --- | --- | --- | --- | --- | --- | --- | --- | --- |
| TCTAGTTGGTCACGGAGGACACACACGACGGGTA | 0.602 | 0.465 | 0.417 | 0.752 | 1.34 | 1.7 | 2.85 | 2.53 | 2.26 | 2.32 | 1.35 | 1.02 | 0.981 | 0.558 | 0.193 | 0.682 | 0.611 | 2.19 | 2.13 |
| ATCGAAAGGTCCAAGGTGAGTATACCCACCCGAA | 0.219 | -0.213 | 0.175 | 0.771 | 1.01 | 0.802 | 0.219 | 0.627 | -0.563 | 0.666 | 0.0343 | 0.185 | 0.369 | 0.0935 | -0.107 | 0.511 | 0.706 | 1.49 | 0.938 |
| ATATGTAGGTTACATCCGGGTCATCCAGGCTATG | 1.91 | 1.67 | 0.838 | 4.41 | 6.12 | 5.21 | 2.47 | 4.55 | 7.32 | 7.51 | 3.31 | 2.5 | 2.45 | 3.45 | 1.14 | 3.67 | 0.961 | 2.3 | 3.26 |
| TAGCCTAGTTCATGCGGGCCAGTATAGTGTCGGC | -0.33 | -0.511 | -0.772 | 0.278 | -0.0909 | -0.0482 | -0.651 | -0.319 | 0.864 | 0.949 | -0.253 | -0.528 | -0.545 | 0.59 | 0.113 | -0.185 | -0.774 | 1.05 | 0.519 |
| ACTCGGAGGACAAAGGTCAGGGCTACGCCAGTGA | 4.61 | 1.43 | -0.0403 | 4.98 | 9.17 | 7.08 | 5.85 | 7.6 | 0.813 | 3.76 | 0.115 | -0.434 | 4.95 | 4.18 | 0.463 | 5.81 | 1.53 | 4.69 | 4.65 |
| AATACAAGGTCATCGTAGGCCAGAGTACGCACAG | 7.64 | 6.1 | 3.33 | 5.75 | 6.55 | 5.94 | 2.73 | 5.04 | 3.93 | 4.7 | 0.979 | 1.37 | 2.81 | 4.87 | 2.13 | 4.63 | 1.33 | 5.15 | 4.19 |
| AGTCAAAGTTGAGGACGAGGTAACGTAAAGCACG | 0.359 | -0.388 | -0.483 | 0.937 | 1.44 | 1.74 | 0.562 | 0.984 | -0.189 | 0.639 | 0.307 | -0.0552 | 0.137 | 0.261 | -0.0592 | 0.951 | 0.0325 | 1.46 | 1.01 |
| CCTTACGGGTCAAGGTTATAGCCCGGGTGGTACG | 5.51 | 0.231 | -0.334 | 4.97 | 4.06 | 4.86 | 1.37 | 3.74 | 1.8 | 3.44 | -0.234 | -0.862 | 1.69 | 3.43 | 0.303 | 4.46 | 0.676 | 4.33 | 3.8 |
| AGTCAAAGTTCAGGACGACGTAACGTAAAGCACG | 3.58 | 0.954 | -0.163 | 2.98 | 4.42 | 4.5 | 1.87 | 4 | -0.52 | 1.54 | 0.437 | -0.388 | 1.53 | 2.18 | 0.785 | 1.86 | 0.264 | 3.92 | 2.77 |
| ATATGTAGGTTAACTGGGGTCATTCAGACTAGGC | 5.59 | 5.57 | 1.43 | 5.96 | 7.58 | 6.61 | 4.49 | 6.42 | 7.59 | 7.34 | 1.81 | 2.42 | 1.95 |  | 5.25 | 5.93 | 1.61 | 3.55 | 4.28 |
| CCTTACGGGTCACTCCAGGTTATATCATCGGAGT | 4.99 | 2.49 | 0.56 | 4.5 | 3.65 | 3.72 | 0.84 | 2.78 | 2.96 | 3.56 | 0.671 | -0.354 | 1.62 | 5.16 | 0.444 | 3.62 | 0.321 | 3.69 | 3.31 |
| CCTAGTTGGTCAAGGTCACATACGCTATAGGTAC | 3.98 | 1.97 | 1.23 | 4 | 3.3 | 3.43 | 1.17 | 2.91 | 2.23 | 3.3 | 1.13 | 1 | 3.03 | 4.1 | 2.39 | 4.46 | 2.55 | 3.95 | 4.15 |
| AGAATGAGGTTAAGTTCAGGGAAACAGAATACAT | 4.05 | 0.441 | -0.00698 | 4.63 | 3.45 | 3.89 | 1.62 | 3.51 | 3.13 | 3.33 | 1.62 | 0.811 | 1.08 | 3.31 | 1.91 | 3.03 | 0.895 | 3.17 | 2.6 |
| ATCGAAAGGTCGAAGGTGAGCATACCCACCCGAA | 4.19 | 0.288 | 0.758 | 5.01 | 5.08 | 5.08 | 2.36 | 4.36 | 0.147 | 2.39 | 0.377 | 0.499 | 1.46 | 3.16 | 0.092 | 4.44 | 0.708 | 3.86 | 3.01 |
| CCTACTGGACCAAGGTCATTGATCAGTCAAAGCA | 3.24 | 1.96 | 0.618 | 3.97 | 2.11 | 2.77 | 0.593 | 1.95 | 2.03 | 2.23 | 0.0744 | 0.144 | 2.59 | 3.88 | 1.96 | 3.91 | 0.91 | 3.23 | 3.4 |
